Tested on: Coprococcus comes
Assay: growth AUC relative to DMSO control (median of replicates) (fraction); higher = more growth (less inhibition), active = hit call of the paper
Conditions: 20 µM; 24 h;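 active = AUC reduced over 20% with Padj below 0.05 in at least 2 of 3 replicates; inactive = otherwise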
Outline: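 Gut bacterial monocultures were grown anaerobically at 37 °C in mGAM from a starting OD600 of 0.05 with 20 µM compound (1% DMSO), in round-bottom 96-well plates under pierced gas-permeable seals, and OD600 was read hourly for 24 h. With the minimum OD set to 0, area under the growth curve was normalised to the plate median of solvent-only wells, or to row and column medians on the industrial chemical plate. Each value is the median of three biological replicates grown on separate days.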

Structure (SMILES) | growth AUC
N#Cc1ccc(CC(=NNC(=O)Nc2ccc(OC(F)(F)F)cc2)c2cccc(C(F)(F)F)c2)cc1 (mixture of isomers) | 0.991 (inactive)
COC(=O)C(C)Oc1ccc(Cl)cc1Cl (centres undefined) | 1.01 (inactive)
CC(C)N(C(=O)C(=O)O)c1ccccc1 | 1.03 (inactive)
c1ccc(CNc2ncnc3nc[nH]c23)cc1 | 1.06 (inactive)
C=CCc1ccc(O)c(OC)c1 | 0.971 (inactive)
CCCCOC(=O)COc1ccc(Cl)cc1Cl | 0.991 (inactive)
CC(Oc1ccc(Cl)cc1Cl)C(=O)NC(C)(C#N)C(C)C (centres undefined) | 1.02 (inactive)
Cc1cccc(C)c1N(CC(=O)O)C(=O)CS(=O)(=O)[O-].[Na+] | 0.996 (inactive)
c1ccc2cc3ccccc3cc2c1 | 0.927 (inactive)
Cn1cc(C(=O)Nc2ccc(F)cc2-c2ccc(Cl)c(Cl)c2)c(C(F)F)n1 | 0.921 (inactive)
O=c1cccc2n1CCn1c-2cccc1=O | 1.01 (inactive)
CCCCCCC(C)OC(=O)COc1nc(F)c(Cl)c(N)c1Cl (centres undefined) | 0.928 (inactive)
Cc1[nH]n(C)c(=O)c1C(=O)c1ccc(C(F)(F)F)cc1S(C)(=O)=O | 0.991 (inactive)
COC(=O)[C@@H](C)Oc1ccc(Oc2ncc(C(F)(F)F)cc2Cl)cc1 | 1.02 (inactive)
CC(C)OC(=O)N[C@H](C(=O)N[C@H](C)c1nc2ccc(F)cc2s1)C(C)C | 1.06 (inactive)
O.O=C(Nc1ccc([N+](=O)[O-])cc1Cl)c1cc(Cl)ccc1O | 0.884 (inactive)
CC1=C(C(=O)Nc2ccccc2)CCCO1 | 1.01 (inactive)
CCOCCOC(=O)C(C)Oc1ccc(Oc2ncc(C(F)(F)F)cc2Cl)cc1 (centres undefined) | 0.989 (inactive)
NS(=O)(=O)[O-].[NH4+] | 1.06 (inactive)
CCOC(=O)CSc1nc(C(C)(C)C)nn1C(=O)N(C)C | 0.985 (inactive)

Structure (SMILES) | growth AUC
CCc1cccc(C)c1NC(=O)CS(=O)(=O)[O-].[Na+] | 0.996 (inactive)
ClC(COCC(Cl)C(Cl)(Cl)Cl)C(Cl)(Cl)Cl (centres undefined) | 0.976 (inactive)
CCC(C)c1cc([N+](=O)[O-])cc([N+](=O)[O-])c1OC(=O)OC(C)C (centres undefined) | 0.867 (inactive)
CC(C)(CO)C(O)(CCc1ccc(Cl)cc1)Cn1cncn1 (centres undefined) | 0.989 (inactive)
CC(C)(C)C(=O)C(Oc1ccc(Cl)cc1)n1ccnc1 (centres undefined) | 0.629 (active)
CC(C)(NC(=O)C(Br)C(C)(C)C)c1ccccc1 (centres undefined) | 0.959 (inactive)
COc1cc(OC)nc(NC(=O)NS(=O)(=O)c2c(Cl)nc3ccccn23)n1 | 0.981 (inactive)
CCc1ccc(O)cc1 | 0.934 (inactive)
CCOc1nc(F)cc2nc(S(=O)(=O)Nc3c(Cl)cccc3C(=O)OC)nn12 | 0.984 (inactive)
CCOCCc1ccc(OCCNc2ncnc(CC)c2Cl)c(C)c1C | 0.978 (inactive)
CCOC(=O)[C@@H](C)Oc1ccc(Oc2cnc3cc(Cl)ccc3n2)cc1 | 0.983 (inactive)
Cc1cccc(C)c1N(C(=O)CCl)C1CCOC1=O (centres undefined) | 0.889 (inactive)
Cc1[nH]oc(=O)c1N=Nc1ccccc1Cl | 1.01 (inactive)
CCCOc1nc2ccc(I)cc2c(=O)n1CCC | 1.04 (inactive)
CCOCOc1ccc(C(=O)Nc2cccc(Cl)c2Cl)cc1 | 0.977 (inactive)
COc1ccc(Oc2ccc(NC(=O)N(C)C)cc2)cc1 | 0.992 (inactive)
COCCN(C(=O)CO)c1c(C)cccc1C(=O)O | 0.972 (inactive)
C/C=C/C=C/CCCCCCCO | 0.995 (inactive)
CCOC(=O)C(C)Oc1ccc(Oc2nc3ccc(Cl)cc3o2)cc1 (racemic) | 0.993 (inactive)
